# From PubChem
# Sampled rows, rich in hits. Any-hit rate of the full collection: about 1.3%.
# Fam108B inh – counter-screen for RBBP9 inhibitors: inhibitors of mouse Fam108B | recombinant Fam108B, FP-Rh probe fluorescence polarization | inhibition, % at 9.51 µM | hit rate 0.33% among 300,000 | AID 1947;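 active means inhibition above the screen mean inhibition plus 3 SD, computed separately per campaign, cut at about 18% in these data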;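 further: inhibitors lower polarization as less probe binds the enzyme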
# LYPLA1 inh – counter-screen for PME1 inhibitors: inhibitors of human LYPLA1. O75608. recombinant LYPLA1, FP-Rh probe fluorescence polarization. inhibition, % at 5.9 µM. hit rate 0.16% among 320,000;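 active means inhibition above the mean of all tested compounds plus 3 SD, set per campaign, cut at about 14% in these data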;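 further: inhibitors block serine hydrolase probe labeling of LYPLA1 so polarization falls; 0% = enzyme with DMSO and 100% = wells lacking LYPLA1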
# Target sequence (O75608 whole entry, looked up): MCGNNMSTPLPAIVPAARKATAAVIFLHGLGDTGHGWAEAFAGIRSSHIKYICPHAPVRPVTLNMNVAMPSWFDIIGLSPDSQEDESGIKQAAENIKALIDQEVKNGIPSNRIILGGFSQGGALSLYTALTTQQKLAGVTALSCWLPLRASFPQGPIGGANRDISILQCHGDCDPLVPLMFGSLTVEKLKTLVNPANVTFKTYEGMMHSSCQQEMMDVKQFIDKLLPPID
# PREPL inhibitor – inhibits the human prolyl oligopeptidase-like enzyme; hit rate 0.68% among 320,000; recombinant PREPL, fluorescence polarization activity-based probe; inhibition, % at 5.96 µM;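 further: 0% = enzyme with DMSO and 100% = wells lacking enzyme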
# PME-1 primary – blocks human protein phosphatase methylesterase 1; recombinant PME-1, FP-Rh probe fluorescence polarization; inhibition, % at 5.9 µM; hit rate 0.53% among 320,000;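 active means inhibition above the campaign mean of all compounds plus 3 SD, cut at about 26% in these data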;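 further: competitive labeling of PME-1 active site by serine hydrolase directed probe; 0% = PME-1 with DMSO and 100% = wells lacking PME-1 enzyme; inhibitors block probe labeling so polarization falls and inhibition rises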
# LYPLA2 counter – LYPLA2 (human) inhibition in PME1 counter-screen | O95372 | recombinant LYPLA2, FP-Rh probe fluorescence polarization | inhibition, % at 5.9 µM | hit rate 0.38% among 320,000;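 active means inhibition above the screen-wide mean plus 3 SD, limit set per campaign, cut at about 26% in these data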;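 further: 0% = LYPLA2 with DMSO and 100% = wells lacking LYPLA2 enzyme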
# Target sequence (O95372 whole entry, looked up): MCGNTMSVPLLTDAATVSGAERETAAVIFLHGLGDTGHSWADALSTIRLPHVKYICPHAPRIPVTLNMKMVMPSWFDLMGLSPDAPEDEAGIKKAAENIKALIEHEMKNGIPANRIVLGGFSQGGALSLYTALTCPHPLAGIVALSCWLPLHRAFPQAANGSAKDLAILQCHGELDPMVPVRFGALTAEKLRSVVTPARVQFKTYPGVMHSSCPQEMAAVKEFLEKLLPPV
# Fam108b confirm – confirmation of mouse Fam108b serine hydrolase inhibitors; recombinant Fam108b, FP-Rh probe fluorescence polarization; inhibition, % at 9.51 µM; hit rate 44% among 930; shares compounds with Fam108B inh;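 active means inhibition above a limit from the primary screen, the mean over all compounds plus 3 SD, cut at about 19% in these data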;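 further: 0% = median of active Fam108b wells and 100% = catalytically dead S170A mutant; inhibitors free the probe so polarization falls as inhibition rises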
# Fam108b ABPP HTS – mouse ABHD17B inhibition. shares compounds with Fam108B inh. hit rate 44% among 260. inhibition, % at 20 µM. recombinant Fam108b, gel-based ABPP, fluorophosphonate probe; in the data active means inhibition above about 40%
# LYPLA1 conf – LYPLA1 (human) inhibition, confirmation counter-screen; shares compounds with LYPLA1 inh; recombinant LYPLA1, FP-Rh probe fluorescence polarization; inhibition, % at 5.9 µM; hit rate 69% among 480;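 active means mean inhibition across replicates above the hit cutoff set in the primary screen, cut at about 15% in these data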;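 further: loss of FP-Rh probe labeling of LYPLA1 seen as lower polarization; 0% = LYPLA1 with DMSO and 100% = wells lacking LYPLA1 enzyme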
# LYPLA2 confirm – LYPLA2 (human) inhibition, confirmation counter-screen; shares compounds with LYPLA2 counter; recombinant LYPLA2, FP-Rh probe fluorescence polarization; inhibition, % at 5.9 µM; hit rate 72% among 1,100;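 active means mean inhibition across replicates above the hit cutoff set in the primary screen, cut at about 26% in these data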;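 further: blocked labeling of the enzyme by serine hydrolase FP-Rh probe lowers polarization; 0% = enzyme with DMSO and 100% = wells lacking LYPLA2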
# PREPL inh cf – confirmation of human PREPL enzyme inhibitors; inhibition, % at 5.96 µM; hit rate 67% among 2,000; shares compounds with PREPL inhibitor; recombinant PREPL, fluorescence polarization activity probe;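 further: 0% = protein with DMSO and 100% = wells lacking protein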
# Active calls of the source: *; · = not tested or not shown. Unless noted, no stated cut-off is given here; in the data, active means inhibition above about 43%; inactive means the rest.
SMILES,Fam108B inh,LYPLA1 inh,PREPL inhibitor,PME-1 primary,LYPLA2 counter,Fam108b confirm,LYPLA1 conf,LYPLA2 confirm,PREPL inh cf,others
COCCn1cnc2c1c(=O)n(CC(=O)OCC#N)c(=O)n2Cc1ccccc1,0,-2,4,-1,2,·,·,·,·,
O=[N+]([O-])c1cc(Cl)cc(/C=N/NC(=S)Nc2ccc(S(=O)(=O)N3CCOCC3)cc2)c1O,39*,13,46*,19,5,31*,·,·,28,
COc1ccc2nc(C)cc(N/N=C/c3cccc(OC)c3O)c2c1,19*,0,64*,14,-12,-1,·,·,59*,
NS(=O)(=O)c1ccc(N/N=C/c2ccc(C(=O)O)cc2)c([N+](=O)[O-])c1,2,3,-4,-2,10,·,·,·,·,
COc1ccc(/C=N/Nc2cc(C)nc3ccc(Br)cc23)cc1,20*,-9,56*,35*,-20,-1,·,·,52*,
O=c1c(O)c(-c2cc(O)c(O)c(O)c2)oc2cc(O)cc(O)c12,31*,-31,90*,19,-22,-27,·,·,55*,
C=CCn1c(NS(=O)(=O)c2ccccc2)c(S(=O)(=O)c2ccc(C)cc2)c2nc3ccccc3nc21,74*,80*,47*,33*,82*,5,66*,90*,13,
CCN(CC)CCN(C(=O)c1ccc(S(=O)(=O)N(C)C2CCCCC2)cc1)c1nc2c(C)cccc2s1,-5,-6,4,-9,1,·,·,·,·,
COc1cccc(OCCn2cc(/C=N/NC(=O)c3ccncc3)c3ccccc32)c1,25*,3,50*,25,6,2,·,·,33,
Brc1csc(/C=N/Nc2nc3ccccc3s2)c1,32*,-10,54*,31*,20,37*,·,·,41,
Oc1ccc(N=Cc2ccc(-c3cccs3)s2)cc1,28*,10,22,51*,29*,62*,·,8,·,Fam108b ABPP HTS=0
COC(=O)C1=C(CS(=O)(=O)c2cc(OC)ccc2OC)NC(=O)NC1c1ccc(O)c(OC)c1 (centres undefined),3,3,1,-2,4,·,·,·,·,
Cc1ccc(OCCn2cc(/C=N/NC(=O)c3ccncc3)c3ccccc32)cc1,34*,-18,52*,69*,38*,-11,·,·,65*,
Cc1ccccc1Nc1c(-c2ccccn2)nc2ccccn12,2,2,23,2,2,·,·,·,·,
CCCN(CC1CCCO1)C(=O)CCc1nnc(-c2cc(C)on2)o1 (centres undefined),-1,-3,7,-4,1,·,·,·,·,
Nc1ccc(O)c2c1C(=O)c1ccccc1C2=O,53*,50*,51*,56*,62*,49*,36*,59*,·,Fam108b ABPP HTS=0
O=c1c2c3c(sc2nc(NCCO)n1Cc1ccco1)CCCCC3,1,4,4,7,3,·,·,·,·,
COc1ccc(CCN(C)C(=O)C(CCSC)NC(=O)c2ccco2)cc1OC (centres undefined),·,-2,8,5,-5,·,·,·,·,
O=C(NCc1ccccc1)c1ccc2nc(-c3ccco3)c(-c3ccco3)nc2c1,19*,-17,61*,16,-5,18,·,·,43*,
O=C(c1ccc(Br)o1)N1CCN(C/C=C/c2ccccc2)CC1,1,4,-14,-6,5,·,·,·,·,
Cc1coc2c1C(=O)C(=O)c1c-2ccc2c(C)cccc12,19*,10,3,8,39*,15,·,9,·,
CNc1ccc2c3c(cccc13)C(=O)N(C)C2=O,62*,59*,64*,77*,82*,47*,47*,59*,·,Fam108b ABPP HTS=25
COCCCNc1c2c3c(cccc3[nH]c1=O)C(=O)c1ccccc1-2,106*,105*,112*,124*,126*,131*,101*,97*,113*,Fam108b ABPP HTS=0
COc1cc(/C=N/Nc2nc3c(c(=O)n(C)c(=O)n3C)n2Cc2ccccc2)ccc1OC(=O)c1ccco1,19*,-10,80*,39*,5,-10,·,·,89*,
CCOc1cc(/C=C2\C(=O)N(c3ccc(C(N)=O)cc3)N=C2C)ccc1OC(=O)c1cccs1,20*,1,58*,9,15,8,·,·,91*,
SMILES,Fam108B inh,LYPLA1 inh,PREPL inhibitor,PME-1 primary,LYPLA2 counter,Fam108b confirm,LYPLA1 conf,LYPLA2 confirm,PREPL inh cf,others
Cc1cc(C(=O)COC(=O)c2ccc(Cl)c(S(N)(=O)=O)c2)c(C)n1CC1CCCO1 (centres undefined),2,3,-10,2,4,·,·,·,·,
CCOc1ccc(/C(C)=N/NC(=O)c2nnn(-c3nonc3N)c2-c2cccs2)cc1,0,2,11,6,8,·,·,·,·,
O=C1CCC([N+](=O)[O-])C(c2ccc(C(F)(F)F)cc2)N1 (centres undefined),-4,0,8,-2,2,·,·,·,·,
CN(CC(=O)Nc1ccc(N2CCOCC2)cc1)CC(=O)Nc1ccc(C(F)(F)F)cc1,4,7,27,0,-2,·,·,·,·,
O=C(NCCc1ccccc1)c1ccc2c(=O)[nH]c3c(C(=O)NCC4CCCO4)sc(=S)n3c2c1 (centres undefined),34*,5,93*,23,14,35*,·,·,90*,Fam108b ABPP HTS=20
N#CCN(CC#N)C(=O)C1c2ccccc2Oc2ccccc21,91*,87*,75*,77*,105*,-9,2,0,-4,
c1ccc2c(c1)nc(Nc1ccc3c(c1)OCO3)c1nnnn12,23*,-6,47*,16,-3,7,·,·,45*,
O=C(COCc1cc(-c2ccc3c(c2)OCO3)on1)N1CCN(c2ccccc2)CC1,1,2,-9,-2,6,·,·,·,·,
O=C(COc1ccc2ccc(=O)oc2c1)Nc1cc([N+](=O)[O-])ccc1F,2,0,8,8,4,·,·,·,·,
COc1ccc(N=C2NC(=O)S/C2=C\c2ccc(N(C)C)cc2)cc1,32*,28*,28,47*,33*,28*,27*,18,·,
CC(=O)[C@]1(O)Cc2c(O)c3c(c(O)c2[C@@H](O[C@H]2C[C@H](N)[C@H](O)[C@H](C)O2)C1)C(=O)c1ccccc1C3=O,71*,77*,66*,72*,74*,73*,78*,·,85*,Fam108b ABPP HTS=20
O=[N+]([O-])c1cc(Cl)ccc1N1CCCC1,-2,-4,15,5,3,·,·,·,·,
COc1ccc2noc3c2c1C(=O)c1ccccc1-3,20*,25*,50*,26*,29*,23*,21*,23,35,
